Source: PubChem BioAssay
GLP1R cytotox = cytotoxic in the GLP-1 receptor inverse agonist counter-screen. HEK293 cAMP-luciferase reporter cells, luminescence, 24 h. Potency, µM (doses to about 38.3 µM), inactives show top-dose activity change, negative = inhibition, actives largely listed as inhibitors. hit rate 0.13% among 410,000. AID 624418;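 also: loss of luciferase light is scored as toxicity; % is scaled to controls: 0 for no effect and ±100 for the full control effect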
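Here, cytotoxicity is scored as loss of luminescence. The MLSMR collection was tested on cells seeded in medium containing 10% Nu serum, with a 24 hr compound exposure preceded by 12 hours of culture.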
GLP-1R inv ag = GLP-1 receptor (human) inverse agonism. P43220. HEK293 GLP-1R CRE-luciferase, luminescence, 24 h; GLP-1R form is constitutively active. Potency, µM (titrated, usually from 38.3 µM), without a hit: at the highest dose activity change, negative = inhibition, actives largely listed as inhibitors. hit rate 1.6% among 410,000; also: % is scaled to controls: 0 for no effect and ±100 for the full control effect; nearly all actives have a fitted effect of over 55% in size
Target sequence (P43220 whole entry, looked up): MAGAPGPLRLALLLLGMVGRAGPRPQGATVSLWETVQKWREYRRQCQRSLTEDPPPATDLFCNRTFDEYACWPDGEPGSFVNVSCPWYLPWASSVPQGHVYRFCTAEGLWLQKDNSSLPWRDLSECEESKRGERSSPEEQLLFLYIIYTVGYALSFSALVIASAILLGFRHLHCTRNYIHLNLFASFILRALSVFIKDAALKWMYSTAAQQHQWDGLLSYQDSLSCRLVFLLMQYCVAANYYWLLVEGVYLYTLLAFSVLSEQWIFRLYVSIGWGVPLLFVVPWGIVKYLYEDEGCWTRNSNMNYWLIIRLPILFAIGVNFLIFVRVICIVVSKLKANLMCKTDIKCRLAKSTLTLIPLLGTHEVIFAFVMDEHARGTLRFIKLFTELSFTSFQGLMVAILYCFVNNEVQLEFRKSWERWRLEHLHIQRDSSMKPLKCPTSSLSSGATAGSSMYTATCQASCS
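HEK293 cells stably co-expressing a cAMP-responsive luciferase reporter and constitutively active GLP-1R were seeded, incubated 12 h, then exposed to compounds for 24 h at 37 C. Luminescence was read 12 min after detection reagent; inverse agonists lower signal.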
PTHR1 agonist = agonists of human PTHR1 parathyroid hormone receptor; Q03431; HEK293 GP2 PTHR1 cells, GloSensor cAMP luminescence, 1 h; Potency, µM (series often up to 115 µM), for inactives: at the highest dose activation, hits mostly activators; hit rate 0.075% among 410,000; AID 743266; also: nearly all actives have a fitted effect of over 55% in size
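HEK-293-derived GP2 cells expressing PTHR1 and a GloSensor cAMP reporter, 3,000/well, plated overnight, given luciferin plus IBMX (each 0.5 mM as added) for 1 h at 37 °C, then compound for 1 h at 37 °C. Luminescence was read after 15 min at room temperature.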
GLP-1R agonist = agonists of human GLP-1 receptor. P43220. HEK293 GLP-1R CRE-luciferase, luminescence, 4-6 h; cells express a hypersensitive GLP-1R form. hit rate 0.007% among 380,000. AID 624172. Potency, µM (highest dose often 45.6 µM), for inactives: top-dose activation, most hits filed as activators; also: % of control where 0% means no effect
Active calls of the source: *; i = inactive; ? = inconclusive; . = no result given; [ ] = remark or other dose. The list is not random: actives were taken first. Their share in the collection is about 1.7%. Calls follow the shape of the dose curve; as a rule, active = well fitted curve in the direction sought with a large enough effect; inconclusive = small, poorly fitted or top-dose-only effect, or another doubt; inactive = no such curve, though single readings can be large; an effect the other way counts as inactive or inconclusive. Potency is read from the fitted curve at half-maximal effect.

SMILES | GLP1R cytotox | GLP-1R inv ag | PTHR1 agonist | GLP-1R agonist
CCC1CCCCN1CCCNC(=O)C1CCN(Cc2nc(-c3ccc(Cl)cc3)oc2C)CC1 (configuration not stated) | 5.01µM* | 12.6µM* | -23.2% | -6.7%
COc1cc2ccccc2cc1C(=O)N(CCN(C)C)c1nc2ccc(C)cc2s1 | -13.6% | 3.98µM* | -0.2% | 5.6%
CCOc1ccc2c(c1)c(N=NC(N)=S)c(O)n2C | ? | -1.2% | -6.4% | -1.7%
O=C(Cc1cccc([N+](=O)[O-])c1)NCc1nc2cccnc2n1Cc1ccc(F)cc1 | -3.7% | -6.7% | i | .
COc1cc2cc(C(=O)N(C)C3CCS(=O)(=O)C3)[nH]c2cc1OC (configuration not stated) | 15.5% | 15.9% | -15.1% | -5.2%
CC(NC(=O)C1CCN(C(=O)c2ccc(-n3ccc4ccccc43)s2)CC1)c1ccccc1 (configuration not stated) | 6.3% | 16.3% | i | .
CO[C@@H]1[C@@H](OC2OC(C)C(OC3CC(C)(O)C(O)C(C)O3)C(N(C)C)C2O)[C@@H](CC=O)C[C@@H](C)[C@@H](OC2CCC(N(C)C)C(C)O2)/C=C/C=C/C[C@@H](C)OC(=O)C[C@H]1OC(C)=O (some centres not stated) | . | . | . | -3.2%
O=C(NNc1ccccc1[N+](=O)[O-])Nc1ccc(Cl)c(Cl)c1 | -1.9% | ? | -27.0% | 2.7%
NC(=O)c1nsc(C(=O)N(Cc2ccc(F)cc2)C(C(=O)NC2CCCC2)c2ccco2)c1N (configuration not stated) | 2.3% | -10.7% | i | 3.3%
CCOC(=O)c1c(C)[nH]c(C(=O)OCC(=O)Nc2ccc(Cl)cn2)c1C | -0.3% | -2.4% | 21.7% | -32.8%
O=C1CCC(/C=C/c2ccccc2)=NN1Cc1ccccc1Cl | 11.5% | 10µM* | -12.5% | 1.4%
O=C(Nc1cccc(-c2nnc(-c3ccco3)o2)c1)c1ccccc1 | -23.5% | -46.0% | -24.1% | 6.7%
COCCN(CCOC)C(=O)c1cc2sc3ccccc3c2s1 | -22.6% | 8.4% | -4.7%[57.5 µM] | ?
CCc1nc2c(OCc3cccc(Cl)c3)cccn2c1N(C)C(=O)CC(C)C | 3.8% | ? | -17.8% | 14.5%
O=C(Nc1c2c(nn1-c1ccccc1)CS(=O)C2)c1ccc2c(c1)OCO2 (configuration not stated) | 0.3% | 20.0% | -23.1% | -27.3%
CN1CCC(OC(c2ccccc2)c2ccc(Cl)cc2)C1 (configuration not stated) | ? | 3.16µM* | -9.3% | 5.0%
COC(=O)c1cc(C(=O)N2CCN(c3ccccc3OC)CC2)cc([N+](=O)[O-])c1 | ? | 1µM* | i | 22.4%
O=C(NNc1ccc(F)cc1)c1c(F)cccc1Cl | -24.5% | 1.12µM* | i | 0.1%
CC(C)Cn1c(=O)c2ccccc2n2c(CCC(=O)N3CCN(c4ccccc4)CC3)nnc12 | 0.5% | 0.5% | i | .
Cc1ccc(-c2nc(-c3ccccn3)no2)cc1 | -17.9% | 0.891µM* | -4.9% | -28.2%
CCOC(=O)C1CCN(S(=O)(=O)c2ccc3[nH]c(=O)oc3c2)CC1 | 3.7% | -5.1% | -0.9% | -4.0%
O=C(Nc1cccc(C(F)(F)F)c1)c1csc([C@@H]2C[C@H](O)[C@@H](CO)O2)n1 | -7.6% | -20.5% | -20.8% | -4.1%
Cc1c(NC(=O)Nc2cccc(C(F)(F)F)c2)sc2nc3n(c(=O)c12)CCC(C)CC3 (configuration not stated) | -13.9% | -9.8% | i | .
CC(C)N(CCCNC(=O)c1ccc(CS(=O)(=O)c2c(Cl)cccc2Cl)o1)Cc1ccccc1 | -26.2% | ? | i | 9.4%
CCOC(=O)N1CCN(c2ccccc2OC)CC1 | -7.6% | 18.8% | -19.2% | -0.7%
SMILES | GLP1R cytotox | GLP-1R inv ag | PTHR1 agonist | GLP-1R agonist
COc1cccc(NC(=O)CN2C(=O)CSc3ccc(S(=O)(=O)N4CCCC4)cc32)c1 | 8.8% | -39.1% | 6.0% | .
OCC1(Cc2ccc(Cl)cc2)CCN(Cc2ccc(Oc3ncccn3)cc2)CC1 | -9.5% | 10µM* | -2.3% | 3.0%
CCOC(=O)c1cnc(-n2nc(C)cc2C)nc1N(CC)CC | 2.82µM* | 0.0% | ? | 20.6%
CCOc1ccc(N(CC)S(=O)(=O)N2CCCC(C(=O)Nc3cc(Cl)ccc3OC)C2)cc1 (configuration not stated) | 0.9% | -28.1% | i | .
Cc1ccccc1NS(=O)(=O)c1ccc(C(=O)NCC(c2ccco2)N2CCCCC2)cc1 (configuration not stated) | -1.2% | 10µM* | -30.9% | -9.0%
COc1ccc(C(=O)N2c3ccc(C)cc3C(C)(c3ccccc3)CC2(C)C)cc1 (configuration not stated) | 6.4% | 10µM* | -31.9% | .
O=[N+]([O-])c1c(Cl)cccc1-c1c[nH]cc1Cl | . | . | . | 17.9%
CN(C)C(CNC(=O)c1cccc(S(=O)(=O)N2CCN(c3ccccc3)CC2)c1)c1ccccc1 (configuration not stated) | 3.8% | ? | -33.5% | 2.1%
CCN(CC)S(=O)(=O)c1ccc2oc(C(=O)NC3CCCc4ccccc43)c(C)c2c1 (configuration not stated) | 66.0% | 8.91µM* | -25.9% | 1.3%
O=C(Nc1cccc(Cl)c1)C1C2CCC3C(CCC21)C3(Cl)Cl (configuration not stated) | -35.2% | 5.62µM* | -21.0% | -9.0%
O=C(NNc1ccccc1)C(=O)NNS(=O)(=O)c1ccc([N+](=O)[O-])cc1 | ? | 3.16µM* | i | -0.1%
CC(=O)c1cccc(NC(=S)NC2CCCCC2)c1 | -4.1% | 26.6% | -6.7% | 1.3%
COc1ccccc1N(C)S(=O)(=O)c1ccc(Cl)c(C(=O)OCc2c(C)noc2C)c1 | 3.5% | 10µM* | -22.0% | 17.0%
COC(=O)c1ccc(-c2ccco2)n1Cc1nc(-c2ccc(OC)c(OC)c2)oc1C | -28.0% | 10µM* | -8.4%[57.5 µM] | 1.1%
CC(C(=O)Nc1ccc2c(c1)OCO2)N(c1ccc(Cl)cc1)S(C)(=O)=O (configuration not stated) | -10.4% | 10µM* | -9.2%[57.5 µM] | -5.6%
O=C(COC(=O)/C=C/c1ccc2c(c1)OCO2)NCc1ccccc1 | -5.0% | -24.4% | -24.2% | -8.1%
CC(C)n1cc(/C=C2\NC(=O)N(c3cccc(Cl)c3)C2=O)c2ccccc21 | -14.7% | 3.98µM* | 25.3%[57.5 µM] | -14.6%
O=C(NNC1=C(C(=O)C(F)(F)F)CCC1)c1ccccc1O | 4.4% | 2.82µM* | -18.9%[57.5 µM] | -0.9%
NC(=S)N=Nc1c(O)n(CCCl)c2ccccc12 | ? | 2.82µM* | -7.3% | 23.4%
O=C(COc1ccccc1Cl)OCc1cc(=O)n2nc(-c3cccs3)sc2n1 | 2.2% | 14.8% | i | .
Cc1ccc(C(=O)OCC(=O)Nc2ccccc2C(F)(F)F)cc1S(=O)(=O)N1CCCCC1 | -4.4% | 10µM* | -14.6% | 16.1%
COc1ccc(OC)c(NC(=O)CSc2nnc3ccc4ccccc4n23)c1 | -10.6% | 11.8% | i | .
FC(F)(F)c1cc(CCN2C(=S)NC[C@@H]2Cc2ccccc2)cc(C(F)(F)F)c1 | ? | 7.94µM* | -36.2% | 3.9%
Cc1nc(Nc2ccc(Cl)cc2Cl)sc1C(=O)Nc1ccccc1 | -13.4% | 10µM* | -15.7% | 10.8%
CCCC(c1nnnn1CC1CCCO1)N1CCN(c2cc(Cl)ccc2C)CC1 (configuration not stated) | -12.2% | 8.91µM* | i | 19.6%
